In PubChem BioAssay AID1508600 (Functional Genomics Laboratory (NCATS/FGL), 2020):
Among all 53,000 sequences or so, about 3,700 (7%) were called active. Shown is part of a subset that was picked to be rich in actives. Unmarked numbers belong to inactive results.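 Rule for the calls: active = gene knockdowns whose robust z-score for IL-1 alpha signal is at least 2 or at most -2, so actives lie on both sides; inactive = the rest.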

Assay: Components of the Cytosolic LPS Sensing Pathway: Gene Identification via Genome-wide siRNA Screen;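 note: robust z of the log signal after scaling to non-targeting control siRNA wells of the plate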
Conditions: RAW264.7 macrophages, IL-1a HTRF, actives lie on both sides, screened at 100 nM (by protocol), cells primed 5 h with Pam3CSK4 first
Summary of the method: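 Read-out: IL-1a HTRF on supernatant, divided by plate negative-control median ×100, log-transformed and converted to robust z-score. Cells were RAW264.7 given 100 nM siRNA, Pam3CSK4-primed 5 hours, then LipidA-transfected 24 hour.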

Row | Sequence | z-score
1 | GGAAAAAUAGGUCGAAUGATT against Arntl | 0.229
2 | GCUACCGUGGGCGAUGUAATT against Dbi | -0.37
3 | CGCUAUGAAACCUCACUAATT against E2f1 | -0.598
4 | GGCGACAUGAAAGAAGGCATT against Klk6 | 2.61 (active)
5 | GGAUGUGAUCAUAGCAUGGTT against Slc35e1 | -2.07 (active)
6 | GGAAAAGAAAGCAAAGAGATT against Dach1 | -1.15
7 | GCAACUAGCGUGUGUUCCUTT against Arpc1a | 2.4 (active)
8 | GGCCAGAUAUUAUAAGAAATT against Gtdc1 | 0.332
9 | GGCCAGGACCUAAAUACAATT against Tmem231 | 3.25 (active)
10 | GGUUUAAGAAAAAAGGAGCTT against Rab43 | -0.182
11 | CCCAUCUUUGCAACAUAUCTT against Scgb2b20 | -1.43
12 | CGCGUACGACUUCUACAAATT against Hmgcs2 | 0.775
13 | GCCAUCGAUGUACUGAGCUTT against Psme2 | 0.525
14 | CCUACUGUCUAAGAAUACATT against Olfr1138 | -1.65
15 | GCCAGGAAUGCUAUUCUCGTT against Lrg1 | -2.26 (active)
16 | GGCACUUUCCCUAUAUUGUTT against Col26a1 | -1.57
17 | GGAGAAAGGCAUCUUCAAATT against Spdef | 0.0302
18 | GGAGAAGAUGUGGAGACAUTT against Edf1 | -1.3
19 | GGAAUUAGUCUCCAAAUAUTT against Sh2d1b1 | 0.604
20 | GGAAACAGGAAACAAUCUATT against Ccdc69 | 0.609
21 | GGAAGGAGCUUCGAAAAAATT against Pex16 | 0.129
22 | CCCAGUUGGUGUUUAUAUATT against Ppp3cb | 0.115
23 | CCUUGGACUGAUAUUAGCUTT against Dtx3 | 0.0235

Row | Sequence | z-score
24 | GGAAUAGGACCUAUGUCUGTT against Nr2e1 | -0.455
25 | CCACACGUUCCAUUUCUCGTT against Hilpda | -2.65 (active)
26 | GGAGGUAAAUGAAAAAUCUTT against Nop56 | 0.611
27 | GGUAAUCAGUAGUGACUUATT against Mkln1 | 0.229
28 | GCAUUUAAGGACCUUGUAATT against Olfr813 | -1.5
29 | CGUGGAAUGAAGAUUGUCCTT against Hsd17b12 | 0.284
30 | GGGCCUUCUGAUUUAAAAGTT against Slc43a3 | -1.01
31 | CGAUUUGCAGCCCUCAUGATT against Inka1 | -2.27 (active)
32 | GUGCCUCUCAUCACUAUCUTT against Olfr571 | 0.501
33 | GUGCUUCUGAUCUCCUACATT against Olfr223 | 1
34 | GAAGCGAUGCUCAGAUCCATT against Serpina1d | 0.136
35 | GGAAUCACAAGGUAUUUUCTT against Spo11 | -0.237
36 | GGAGAUCGACCUGUCUAUGTT against Cep164 | 0.988
37 | CGGCUGCAUUUCAACAAGGTT against Snrpc | -1.92
38 | GGAAGAAAGAGUGUAUCAATT against Idi2 | 0.487
39 | GGAUAUUCAAAUGGGUGCCTT against Bcl7b | 0.538
40 | GGAAACCUACUGUUGCACUTT against Wdr59 | -0.627
41 | GCACUUUCCUUUAUUGUGUTT against Fam117a | -1.41
42 | GGACAACUCGAGUCUUAAATT against Poln | 1
43 | GGACAAGAAAAAGUCCAGATT against Dhx38 | -1.17
44 | GGCCCUCAAUACCUGUGGUTT against Olfr690 | -3.13 (active)
45 | GGCUUUCACCUUAAUUGAUTT against Fntb | -0.296
46 | CCAUUACUUCUGUGACCUCTT against Olfr32 | -0.289

Row | Sequence | z-score
47 | GGUGGAUAGAGCAAUUGAATT against Jph1 | 1.5
48 | GCUAAGUUGGAAUUUCCACTT against Chtop | 2.05 (active)
49 | GGACUUUGAAAAGAGAAUUTT against Polb | -0.213
50 | GGUUAAGGAGAAAUGUGAUTT against Mob3a | -0.0804
51 | CCUUUGGACGCAACCAGUUTT against Ugt1a6b | 2.04 (active)
52 | GGUUUUCAAAUGUCUAUCATT against Pithd1 | 2.37 (active)
53 | GGAAGAAGCAGGUGAUUAATT against Grb14 | -1.24
54 | CCAGUCUUAUCUGUAGAAGTT against Obox1 | -1.69
55 | GUCUGAACUUCUUAGCAUCTT against Uchl4 | 0.788
56 | GGAGCUGUUGAAAGAAUAUTT against Relt | 2.63 (active)
57 | GGGUGAGAUAAUUGAAAAGTT against Slc12a6 | 0.607
58 | GGCUCAUGGUUAUUGUAAUTT against Olfr1198 | -0.385
59 | GGAGGUUCUACCCUGUUCATT against Actr1a | 0.48
60 | GGCCAUCAUAUCACCAUUUTT against Rcsd1 | 1.6
61 | GGUGAUGAAAUUUAUUGAGTT against Gpn1 | -0.127
62 | CGAAAUGACAGUGUUAUUCTT against Mpl | 0.185
63 | GGCCCAUUCAGAUCAUCCATT against Vmn1r65 | -0.197
64 | GCACCUAGAUUGAUCAUAGTT against Olfr1183 | -0.894
65 | GGAUAUUUGGAGGACAACCTT against C1s1 | 0.0678
66 | GGAGAAGGAGCUGGAAACGTT against Cttn | 0.645
67 | GCAAUAGCAGCAACUCUUATT against Dbpht1 | -0.369
68 | GGAAAUCAUCUUUUCAGAUTT against Slc7a12 | -0.443
69 | GGCAUGUCUUAAUUUCAUUTT against Shisa2 | 0.333
